From PubChem BioAssay AID1159580 (chemical genetic matrix, 2015)
Out of some 5,500 compounds screened, about 2,000 (36%) were called active. Inconclusive results (about 18%) are left out. Rule as the data show it: active = normalized growth mostly below about 0.91 (no sharp cut-off); inconclusive = no clear call, values can overlap the other calls; inactive = mostly above about 0.92. This is one part of the list.

Test: chemical genetic growth profiling, strain panel (AID 1159580);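 also: tested at 20 µM; growth read once vehicle control cultures reached saturation at 30 °C; 1 = growth at the plate median or of vehicle wells; lower values mean less growth of the strain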
Details: S. cerevisiae deletion strains, growth OD

Measured: normalized growth

CCOC(=O)C(C)(N)Cc1ccc(O)c(O)c1 (stereo unspecified)
active: locus YOR106W, strain vam3, hits give low values 0.859
inactive: locus YAL021C, strain ccr4, hits give low values 0.967 | locus YAL026C, strain drs2, hits give low values 0.958 | locus YAL030W, strain snc1, hits give low values 0.965 | locus YBL061C, strain skt5, hits give low values 0.965 | locus YBR009C, strain hhf1, hits give low values 0.984 | locus YBR023C, strain chs3, hits give low values 0.981 | locus YBR171W, strain sec66, hits give low values 0.967 | locus YBR231C, strain swc5, hits give low values 0.992 | locus YBR279W, strain paf1, hits give low values 0.993 | locus YCL011C, strain gbp2, hits give low values 0.983 | locus YCL016C, strain dcc1, hits give low values 0.971 | locus YCL061C, strain MRC1, hits give low values 0.965 | locus YCL069W, strain vba3, hits give low values 0.989 | locus YCR088W, strain abp1, hits give low values 0.995 | locus YDL005C, strain med2, hits give low values 0.986 | locus YDL040C, strain nat1, hits give low values 0.993 | locus YDR001C, strain nth1, hits give low values 0.982 | locus YDR069C, strain doa4, hits give low values 0.944 | locus YDR137W, strain rgp1, hits give low values 0.956 | locus YDR159W, strain sac3, hits give low values 0.953 | locus YDR195W, strain ref2 0.985 | locus YDR297W, strain sur2, hits give low values 0.974 | locus YDR334W, strain swr1, hits give low values 0.921 | locus YDR335W, strain msn5, hits give low values 0.971 | locus YDR392W, strain spt3, hits give low values 0.964 | locus YEL003W, strain gim4, hits give low values 0.98 | locus YEL037C, strain rad23, hits give low values 0.983 | locus YEL061C, strain CIN8 (second series), hits give low values 0.988 | locus YER015W, strain faa2, hits give low values 0.952 | locus YER016W, strain bim1, hits give low values 0.992 | locus YER111C, strain swi4, hits give low values 0.968 | locus YER155C, strain BEM2 (second series), hits give low values 0.977 | locus YFR010W, strain ubp6, hits give low values 0.976 | locus YGL167C, strain pmr1, hits give low values 0.946 | locus YGL173C, strain kem1, hits give low values 0.945 | locus YGL227W, strain vid30, hits give low values 0.983 | locus YGL240W, strain doc1, hits give low values 0.958 | locus YGL253W, strain hxk2, hits give low values 0.978 | locus YHR013C, strain ard1, hits give low values 0.951 | locus YHR027C, strain rpn1, hits give low values 0.947 | locus YHR030C, strain SLT2, hits give low values 1.08 | locus YHR079C, strain IRE1, hits give low values 1.08 | locus YHR142W, strain chs7, hits give low values 0.989 | locus YJL092W, strain hpr5, hits give low values 0.978 | locus YJL095W, strain BCK1 (second series), hits give low values 0.973 | locus YJL095W, strain BCK1, hits give low values 1.02 | locus YJL115W, strain asf1, hits give low values 0.95 | locus YJL129C, strain trk1, hits give low values 0.994 | locus YJL154C, strain vps35, hits give low values 0.986 | locus YJL164C, strain tpk1, hits give low values 0.963 | locus YJL166W, strain qcr8, hits give low values 0.985 | locus YJL187C, strain SWE1, hits give low values 0.977 | locus YJR066W, strain TOR1, hits give low values 1 | locus YKL160W, strain elf1, hits give low values 0.987 | locus YKR026C, strain gcn3, hits give low values 0.971 | locus YKR091W, strain srl3, hits give low values 0.998 | locus YLL001W, strain dnm1, hits give low values 0.974 | locus YLL026W, hits give low values 0.971 | locus YLL041C, strain sdh2, hits give low values 0.962 | locus YLR027C, strain aat2, hits give low values 0.962 | locus YLR113W, strain HOG1, hits give low values 1 | locus YLR221C, strain rsa3, hits give low values 0.976 | locus YLR258W, strain gsy2, hits give low values 0.986 | locus YLR262C, strain YPT6 (second series), hits give low values 0.881 | locus YLR320W, strain mms22, hits give low values 0.988 | locus YLR342W, strain FKS1, hits give low values 0.977 | locus YLR357W, strain rsc2, hits give low values 0.969 | locus YLR370C, strain arc18, hits give low values 0.981 | locus YLR384C, strain iki3, hits give low values 0.958 | locus YML120C, strain ndi1, hits give low values 0.974 | locus YMR058W, strain fet3, hits give low values 0.946 | locus YMR125W, strain sto1, hits give low values 0.998 | locus YMR129W, hits give low values 0.997 | locus YMR205C, strain PFK2, hits give low values 0.971 | locus YMR231W, strain pep5, hits give low values 0.972 | locus YNL071W, strain lat1, hits give low values 1 | locus YNL183C, strain NPR1, hits give low values 0.987 | locus YNL209W, strain ssb2, hits give low values 0.961 | locus YNL248C, strain rpa49, hits give low values 0.984 | locus YNL322C, strain KRE1 (second series), hits give low values 0.979 | locus YNR049C, strain mso1, hits give low values 0.972 | locus YOR001W, strain rrp6, hits give low values 0.977 | locus YOR070C, strain gyp1, hits give low values 0.978 | locus YOR080W, strain dia2, hits give low values 0.982 | locus YOR083W, strain WHI5, hits give low values 0.983 | locus YOR231W, strain MKK1, hits give low values 1.06 | locus YOR265W, strain rbl2, hits give low values 0.969 | locus YOR270C, strain vph1, hits give low values 0.951 | locus YOR290C, strain snf2, hits give low values 0.946 | locus YPL051W, strain arl3, hits give low values 0.964 | locus YPL078C, strain atp4, hits give low values 0.984 | locus YPL106C, strain sse1, hits give low values 0.886 | locus YPL240C, strain hsp82, hits give low values 0.975 | locus YPL256C, strain CLN2, hits give low values 1.06

COCCCCC(=NOCCN)c1ccc(C(F)(F)F)cc1
inactive: locus YAL040C, strain CLN3, hits give low values 0.994 | locus YCL061C, strain MRC1 (second series), hits give low values 0.997 | locus YDR363W, strain ESC2, hits give low values 0.975 | locus YER002W, strain NOP16, hits give low values 1 | locus YJR075W, strain HOC1, hits give low values 0.992 | locus YNL153C, strain GIM3, hits give low values 1.02 | locus YNL175C, strain NOP13, hits give low values 1.01 | locus YNL197C, strain WHI3, hits give low values 1 | locus YNL224C, strain SQS1, hits give low values 1.02 | locus YNL322C, strain KRE1, hits give low values 0.988 | locus YOR083W, strain WHI5 (second series), hits give low values 0.993
